Compound activity from PubChem.
This is a sample that favours compounds with a hit; in the whole collection about 21% have one here.
Cycloheximide cs: counter-screen for Shiga toxin inhibitors: cycloheximide protein synthesis inhibition. cell reporter, cycloheximide protein synthesis inhibition counterscreen. 300,000 compounds, 12% hits. max response, %. AID 2314; in the data active = max response mostly above about 13%, no sharp cut-off; inactive = mostly below about 14%; note: read at 38.3 µM for the half of the compounds with a filed dose
Shiga toxin inh: Shiga toxin inhibition; 290,000 compounds, 9.2% hits; AID 2315; inhibition, % at 38.7 µM; Vero cells, Shiga toxin protein synthesis inhibition reporter; in the data active = inhibition mostly above about 28%, no sharp cut-off; inactive = mostly below about 43%
Pf growth 48h: P. falciparum growth inhibition at 48 hours (one generation). Potency, µM (top dose mostly 28.7 µM), usual class: inhibitors. AID 504832. 310,000 compounds, 5.9% hits. P. falciparum luciferase growth in erythrocytes, 48 h
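Compounds are pin-transferred into medium, infected erythrocytes (2% hematocrit, 0.1% parasitemia final) are added, and plates sit one parasite generation at 37 C in 5% CO2. Detection reagent is then added and luminescence measured.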
Pf growth 96h: inhibits malaria parasite growth, 96 h | P. falciparum luciferase reporter growth, 96 h | Potency, µM (doses to about 28.7 µM), most hits filed as inhibitors | 320,000 compounds, 6.9% hits | AID 504834
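Cell-based qHTS: luciferase-tagged P. falciparum in erythrocytes (2% hematocrit, 0.05% parasitemia final) incubated with compounds for 96 hours, 37 C, 5% CO2; luciferase detection reagent then added and luminescence measured.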
HCMV antiviral: inhibitors of human cytomegalovirus. AID 1259415. HFF cells, HCMV-luciferase reporter, 72 h; hits give low values. 410,000 compounds, 4.5% hits. activity change, negative = inhibition, % at 57.5 µM; in the data active = activity change below about -60%; inconclusive = no clear call, values can overlap the other calls; inactive = above about -39%
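Luciferase read-out from HCMV-luciferase-infected HFFs (MOI 1 PFU/cell) 72 h post infection at 37C; compounds added after 16 h cell attachment; activity normalized between buffer-only basal and Salinomycin (10uM) inhibitor controls.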
HCV inhibitor: blocks hepatitis C virus; Huh7.5.1 HCVcc-Cre infection, luciferase reporter, 44 h; Potency, µM (titrated, usually from 41.8 µM), usual class: inhibitors; 340,000 compounds, 3.4% hits
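Cells seeded at 1,000/well and cultured 4 h, then compounds added followed by HCVcc-Cre virus (~0.5 moi). After 44 h further culture, luciferase substrate was added, plates held 15 min at room temperature, and luminescence read for 15 sec.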
Each line names hits and unclear results; the compound was inactive in the other large screens. Unless noted, calls come from the whole dose curve; as a rule, active = well fitted inhibition curve with a large enough effect; inconclusive = small, poorly fitted or top-dose-only effect, or another doubt; inactive = no such curve, though single readings can be large or run the other way.

CCNc1nc(C)c2cc(Br)c(=O)n(CC)c2n1	HCV inhibitor 8.9µM
O=C(Nc1ccc(S(=O)(=O)Nc2nccs2)cc1)c1ccc(S(=O)(=O)N2CCOCC2)cc1	Pf growth 48h inconclusive, Pf growth 96h inconclusive
Cc1nc2ccc(N=NC3=C(O)CCCC3=O)cc2s1	Cycloheximide cs 50, Shiga toxin inh 72
Cc1ccc(N(CC(=O)NC(C)(C)C)C(=O)CNC(=O)c2cccs2)cc1	Pf growth 48h 7.38µM, HCMV antiviral inconclusive
Cc1c(OC(C)C(=O)O)ccc2c3c(c(=O)oc12)CCCC3 (centres undefined)	Pf growth 96h 10.4µM
C[C@H]1CC[C@@]2(C)[C@@H](CC[C@@H]3[C@@H]2CC[C@]2(C)[C@@H](O)CC[C@@H]32)C1	Pf growth 96h inconclusive, HCMV antiviral -100.3
CC(=O)Nc1ccc(NC(=O)C(C)OC(=O)CNC(=O)c2ccc(-c3ccccc3)cc2)cc1 (centres undefined)	none (no result: Cycloheximide cs, Shiga toxin inh)
COc1ccc(S(=O)(=O)N2CCCCCC2)cc1C(=O)N(C)Cc1cccs1	Pf growth 96h inconclusive, HCMV antiviral inconclusive, HCV inhibitor inconclusive (no result: Cycloheximide cs, Shiga toxin inh)
O=C(Nc1cc([N+](=O)[O-])ccc1F)c1cccs1	none
c1cc(CCCc2ccncc2)ccn1	none (no result: Cycloheximide cs, Shiga toxin inh)
N/C(=N\OC(=O)Cc1ccc(-c2ccccc2)cc1)c1ccccn1	Cycloheximide cs 36, Shiga toxin inh 72
CSC1=NSC2=NC(=O)/C(=C/c3coc4ccccc4c3=O)C(=N)N12	Shiga toxin inh 47
O=S(=O)(Nc1ncccn1)c1ccc(NC(=S)Nc2ccccc2Cl)cc1	none
Cc1ccc(S(=O)(=O)NCc2ccc(C(=O)NC3CCC(O)CC3)cc2)cc1C (centres undefined)	Pf growth 48h inconclusive, Pf growth 96h inconclusive (no result: Cycloheximide cs, Shiga toxin inh)
C=CCC[C@H](Cc1ccc(F)cc1)C(=O)OC[C@@H](NC(=O)[C@@H](CC=C)CC(=O)N[C@@H](CO)Cc1ccccc1)C(C)(C)C	HCV inhibitor 22.4µM (no result: Cycloheximide cs, Shiga toxin inh, Pf growth 48h, Pf growth 96h)
COc1ccc(CNC(=O)c2cccn2-c2nnc(N3CCCC3)s2)c(OC)c1	none (no result: Cycloheximide cs, Shiga toxin inh, Pf growth 48h, Pf growth 96h, HCV inhibitor)
Nc1ccc(C(=O)Nc2ccco2)cc1	Shiga toxin inh 33
COc1ccc(C2=Nc3ccccc3NC(=O)C2N(C(=O)c2ccnc3ccccc23)c2ccccc2)cc1 (centres undefined)	HCMV antiviral -81.6 (no result: Cycloheximide cs, Shiga toxin inh, Pf growth 48h, Pf growth 96h, HCV inhibitor)
CCN(CC)S(=O)(=O)c1ccc(OC)c(NS(=O)(=O)Cc2ccccc2)c1	Pf growth 96h 12µM
CCC(C)c1ccccc1N1CC(C(=O)Nc2ccc(S(=O)(=O)N3CCOCC3)cc2)CC1=O (centres undefined)	Pf growth 48h inconclusive, Pf growth 96h inconclusive (no result: Cycloheximide cs, Shiga toxin inh)
CCCCCCn1c(CN2CCN(C(=O)c3ccco3)CC2)nc2c1c(=O)n(C)c(=O)n2C	Pf growth 48h inconclusive, Pf growth 96h inconclusive
CCCC[C@@H]1CCCO[C@@](C(=O)NCc2ccc(S(C)(=O)=O)cc2)(C(F)(F)F)C1	none (no result: Pf growth 48h, Pf growth 96h, HCMV antiviral, HCV inhibitor)
NC(=O)c1nsc(C(=O)N(c2ccccc2)C(C(=O)NC2CCCCC2)c2ccc(O)cc2)c1N (centres undefined)	Pf growth 48h inconclusive, Pf growth 96h 10.4µM, HCV inhibitor inconclusive
COC(=O)C1=C(c2cc3ccccc3s2)C[C@@H]2CC[C@H]1N2C(=O)N1CCOCC1	HCV inhibitor inconclusive (no result: Cycloheximide cs, Shiga toxin inh, Pf growth 48h, Pf growth 96h)
Cc1cc2ncn(/N=C/c3cccnc3)c2cc1C	Pf growth 48h 15µM, Pf growth 96h inconclusive, HCV inhibitor inconclusive
CCCCCn1c(CN2CCN(C(=O)c3ccco3)CC2)nc2c1c(=O)n(C)c(=O)n2C	Pf growth 48h 9.3µM, Pf growth 96h inconclusive
CC(=O)c1cc(C(=O)N2CCCC(CCC(=O)N(C)CCc3ccccn3)C2)cs1 (centres undefined)	HCMV antiviral -66
Fc1ccccc1OCCCCN1CCCCC1	Pf growth 96h inconclusive
Cc1cc(N=Nc2c(O)c3ccccc3[nH]c2=O)ccc1N=Nc1ccc(C(=O)N(C)C)cc1	Pf growth 48h 1.9µM, Pf growth 96h 2.1µM
Cc1nc2ccc(NC(=O)c3sccc3C)cc2s1	Cycloheximide cs 64.4, Shiga toxin inh 63.7
COc1ccc(C2=Nc3ccccc3NC(=O)C2N(C(=O)c2cnc(C)cn2)c2ccc(N3CCOCC3)cc2)cc1 (centres undefined)	none (no result: Cycloheximide cs, Shiga toxin inh, Pf growth 48h, Pf growth 96h, HCV inhibitor)
